Compound activity: PubChem, National Center for Advancing Translational Sciences (NCATS)
Only some compounds are listed: those with a hit (about 2.9% of all), similar ones and a draw of the others.
p53 reactivation: re-activators of mutant p53; Potency, µM (top dose mostly 92.2 µM), for inactives: at the highest dose activity change, positive = activation, hits mostly activators; H1299 p53-A138V BP100-luciferase reporter, luminescence, 24 h; hit rate 0.063% among 320,000; also: potency is read from the fitted curve at half-maximal effect; % of control where 0% means no effect; nearly all actives have a fitted effect of over 45% in size
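H1299 (p53-null), stable ts p53-A138V + BP100-Luc; 1000 cells/well, Opti-MEM/10% FBS; cpd 4 pt, 1:5; 24 h, 37 deg C, 5% CO2; detection reagent 10 min RT; luminescence.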
ClpP mod: qHTS Assay for Activators of ClpP | hit rate 1.9% among 340,000 | Potency, µM (highest dose often 57.5 µM), without a hit: top-dose activity change, negative = active | purified B. subtilis ClpP, FRET peptide cleavage, 20 min; active = well fitted falling curve with a large enough effect; inconclusive = small, poorly fitted or top-dose-only effect; inactive = no such curve, though single readings can be large or run the other way; also: potency is read from the fitted curve at half-maximal effect; the source files actives as falling curves though it sought activators and does not explain the sign; nearly all actives have a fitted effect of over 65% in size
Target sequence (P80244 whole entry, looked up): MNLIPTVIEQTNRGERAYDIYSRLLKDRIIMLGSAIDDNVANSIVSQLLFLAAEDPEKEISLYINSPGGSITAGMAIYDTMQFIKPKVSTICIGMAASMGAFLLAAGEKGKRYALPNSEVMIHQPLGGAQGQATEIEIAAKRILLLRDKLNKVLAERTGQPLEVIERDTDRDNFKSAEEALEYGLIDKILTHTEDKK
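ClpP 10 microg/mL final, pH 8 Tris/KCl buffer with BSA, glycerol, Tween-20; compound pinned in; FRET-FV substrate; RT 20 min; Ex320/Em430; ΔFRET vs ADEP 5.8 microM, DMSO, no enzyme.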
GLP1R cytotox: cytotoxicity in counter-screen for GLP-1R inverse agonists | hit rate 0.13% among 410,000 | AID 624418 | Potency, µM (top dose mostly 38.3 µM), inactives show at the top dose activity change, negative = inhibition, usual class: inhibitors | HEK293 cAMP-luciferase reporter cells, luminescence, 24 h;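 also: loss of luciferase light is scored as toxicity; potency is read from the fitted curve at half-maximal effect; % is scaled to controls: 0 for no effect and ±100 for the full control effect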
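A 23 nL compound transfer followed 12 hours of cell culture at 37 deg C; exposure then lasted 24 hr. Luciferase assay detection reagent was dispensed and plates read for luminescence after a 12 min room-temperature wait.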
LDHA block: inhibitors of human lactate dehydrogenase A; P00338; purified LDHA, NADH/diaphorase-resazurin fluorescence; stronger effect = lower value; activity change, % (values are at about 110 or 230 µM); hit rate 0.15% among 480,000; in the data active = activity change below about -30%; inconclusive = mostly about -25% to -30%;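 also: plate controls were DMSO wells for no effect and wells without enzyme for full effect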
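Remaining NADH was detected by diaphorase (0.133 mg/mL) converting 37 µM resazurin to fluorescent resorufin, read at 0 and 20 minutes. The preceding 5-minute room-temperature reaction used 2 nM LDHA, 0.2 mM sodium pyruvate and 0.06 mM NADH at pH 7.4.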
GLP1R ag: activates the human GLP-1 receptor | Potency, µM (doses to about 45.6 µM), inactives show top-dose activation, usual class: activators | P43220 | hit rate 0.007% among 380,000 | HEK293 GLP-1R CRE-luciferase, luminescence, 4-6 h; cells express a hypersensitive GLP-1R form; also: potency is read from the fitted curve at half-maximal effect; % of control where 0% means no effect
Target sequence (P43220 whole entry, looked up): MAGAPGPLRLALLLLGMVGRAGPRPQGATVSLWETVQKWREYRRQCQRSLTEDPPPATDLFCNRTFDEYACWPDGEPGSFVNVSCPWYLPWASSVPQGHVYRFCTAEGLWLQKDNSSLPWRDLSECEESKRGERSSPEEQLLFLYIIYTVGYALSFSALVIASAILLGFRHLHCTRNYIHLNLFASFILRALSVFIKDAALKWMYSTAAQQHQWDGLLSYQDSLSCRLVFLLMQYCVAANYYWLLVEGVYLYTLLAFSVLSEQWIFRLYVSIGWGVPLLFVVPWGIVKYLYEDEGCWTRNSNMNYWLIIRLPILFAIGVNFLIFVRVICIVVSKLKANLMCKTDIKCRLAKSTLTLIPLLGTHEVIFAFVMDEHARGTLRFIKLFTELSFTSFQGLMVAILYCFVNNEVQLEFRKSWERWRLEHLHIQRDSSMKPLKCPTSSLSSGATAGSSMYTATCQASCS
GLP-1R inv ag: acts as inverse agonist at human GLP-1 receptor | hit rate 1.6% among 410,000 | HEK293 GLP-1R CRE-luciferase, luminescence, 24 h; GLP-1R form is constitutively active | AID 624417 | Potency, µM (doses to about 38.3 µM), for inactives: at the highest dose activity change, negative = inhibition, actives largely listed as inhibitors; also: potency is read from the fitted curve at half-maximal effect; % is scaled to controls: 0 for no effect and ±100 for the full control effect; nearly all actives have a fitted effect of over 55% in size
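HEK293 cells stably co-expressing a cAMP-responsive luciferase reporter and constitutively active GLP-1R were seeded, incubated 12 h, then exposed to compounds for 24 h at 37 C. Luminescence was read 12 min after detection reagent; inverse agonists lower signal.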
* hit, by the source's call; u = inconclusive; x = not tested or not shown. Unless noted, calls follow the shape of the dose curve; as a rule, active = well fitted curve in the direction sought with a large enough effect; inconclusive = small, poorly fitted or top-dose-only effect, or another doubt; inactive = no such curve, though single readings can be large; an effect the other way counts as inactive or inconclusive.

SMILES	p53 reactivation	ClpP mod	GLP1R cytotox	LDHA block	GLP1R ag	GLP-1R inv ag
COc1ccccc1CN(Cc1nc2ccccc2c(=O)[nH]1)C(=O)Nc1ccc(C)cc1	-1.7%	0.8%	u	3.7	6.3%	10µM*
Nc1ccccc1SCC(=O)N1CCc2ccccc21	15.8%	-6.6%	10.8%	-2.0	-4.3%	u
CCOc1nc(NC2CCCCC2)nc(NC(C)(C)C)n1	0.6%	1.9%	3.8%	0.5	1.5%	5.62µM*
COc1cccc(NC(CNS(=O)(=O)c2ccc(C)cc2)c2ccccc2)c1 (centres undefined)	x	-3.6%	-6.5%	5.0	x	10µM*
O=C1CC(=O)OC(c2ccc([N+](=O)[O-])cc2)O1	x	-1.9%	5.01µM*	-0.5	-13.7%	u
Cc1nc(C(=O)NNC(=O)c2c(-c3c(Cl)cccc3Cl)noc2C)cs1	18.6%	-4.3%	8.91µM*	-0.6	0.9%	5.62µM*
Cc1c(-c2ccc(Br)cc2)nc2ccccn12	u	25.1µM*	1.2%	-5.6	-0.2%	-22.5%
C=CCn1c(COc2cccc3cccnc23)nnc1SCC(=O)O	-5.8%	28.2µM*	-3.9%	1.7	-8.4%	5.3%
O=C(COC(=O)CCC(=O)c1ccc2c(c1)OCCO2)NCc1ccc2c(c1)OCO2	7.5%	-0.4%	-25.8%	-3.9	-8.8%	18.3%
COCCn1c(-c2ccc(Cl)cc2Cl)nc2c(c(=O)c3ccccc3n2C)c1=O	4.7%	14.1µM*	-1.2%	-2.5	5.1%	9.1%
CCc1ccc2[nH]c(=O)c(CN(Cc3ccccc3OC)C(=O)Nc3ccccc3OC)cc2c1	-3.5%	-10.6%	-3.8%	-4.0	1.4%	0.0%
Cc1cc(C)c(OCCOCCN2CCNCC2)c(C)c1	-1.4%	1.4%	0.7%	-13.2	0.9%	10µM*
CCOC(=O)c1cnn2c1[nH]c(=O)c1ccccc12	19.0%	3.55µM*	25.9%	-1.2	2.6%	2.7%
COc1ccc(-c2nc(NC(=O)C3CC(=O)N(Cc4ccco4)C3)sc2C)cc1 (centres undefined)	-4.1%	-3.1%	-15.6%	-7.9	-1.0%	u
CO/N=C\Cc1oc(=O)c(NC(=O)c2ccccc2)cc1C(=O)OC	3.4%	-0.1%	-0.2%	16.3	3.4%	8.8%
CCS(=O)(=O)N1CCC(C(=O)Oc2ccc(Br)cc2)CC1	x	x	1.4%	-2.2	0.9%	13.8%
Cc1ccccc1NS(=O)(=O)c1ccc(OCC(=O)NCC2CCCO2)cc1 (centres undefined)	6.4%	0.5%	18.7%	-7.8	0.9%	-7.1%
Cc1ccccc1C(=O)c1cccn1CC(=O)NCCCN1CCc2ccccc2C1	9.7%	x	4.0%	-5.7	2.8%	10µM*
N#C/C(=C\c1c[nH]c2ccccc12)C(=O)OC1CCCCC1	x	x	x	4.3	x	x
C=CCn1c(SCCC(=O)O)nnc1-c1cccs1	17.3%	28.2µM*	5.6%	-0.7	6.3%	-13.6%
COc1ccc(N2C(=O)c3ccccc3NC2c2ccc(OC)c(CSc3ccccn3)c2)cc1 (centres undefined)	8.5%	25.1µM*	0.6%	-3.8	11.5%	0.0%
CCCC(C)NC(=O)c1ccccc1-c1ncc(-c2ccc(F)cc2)o1 (centres undefined)	x	x	x	15.4	x	x
Cc1ccc(O)c(N=Nc2nccs2)c1	u	-1.1%	u	4.1	0.8%	7.08µM*
O=C(C1COc2ccccc2O1)N1CCOCC1 (centres undefined)	11.7%	15.8µM*	3.0%	-3.3	-11.3%	-12.3%
COc1ccc(C(c2nnnn2C(C)(C)C)N2CCN(c3nc4ccccc4s3)CC2)cc1 (centres undefined)	u	25.1µM*	-6.1%	-2.4	-8.2%	-3.1%
SMILES	p53 reactivation	ClpP mod	GLP1R cytotox	LDHA block	GLP1R ag	GLP-1R inv ag
CCCCNc1c(-c2ccc(OC)c(SC(C)CC)c2)nc2ccc(C)cn12 (centres undefined)	-0.5%	3.6%	-35.5%	4.2	-13.3%	u
CC1CCCN(c2nc3c(c(=O)[nH]c(=O)n3C)n2CCCSc2nc3ccccc3o2)C1 (centres undefined)	x	x	x	2.9	x	x
COc1ccccc1CN1CCN(C(=O)c2cccc3ccccc23)CC1	x	-4.1%	3.7%	-18.8	-6.7%	11.2µM*
CCC(c1nnnn1Cc1ccccc1)N(Cc1ccco1)Cc1cc2cc(OC)ccc2[nH]c1=O (centres undefined)	-4.1%	-16.7%	-13.2%	-3.2	10.0%	8.2%
CC1(C)C2CCC1(C)C(OCCNCCOC(=O)Nc1ccccc1)C2 (centres undefined)	6.9%	0.1%	0.0%	-3.8	26.3%	11.2µM*
O=C(Nc1ccc2oc(=O)ccc2c1)c1ccco1	8.5%	28.2µM*	6.1%	-4.3	7.8%	154.9%
c1ccc2oc(C3=NNC(=NC4CC4)SC3)cc2c1	54.6%	-7.6%	u	1.1	11.1%	8.91µM*
Cc1ccc(NC(=O)c2cc(S(=O)(=O)NCCC3=CCCCC3)ccc2F)cc1F	-12.7%	-8.5%	-10.6%	-7.9	0.8%	2µM*
COc1ccccc1N=Nc1c(C)[nH]n(-c2ccccc2)c1=O	-1.0%	-3.5%	9.9%	-8.5	3.3%	6.6%
O=C(CCC(=O)Nc1ccccc1Cl)N/N=C/c1c[nH]c2ccccc12	-3.2%	0.0%	7.1%	1.1	-0.1%	-13.1%
CCN(CC)c1ccc(C=C(c2nnnn2-c2ccccc2)c2nnnn2-c2ccccc2)cc1	-2.5%	28.2µM*	9.4%	-2.8	6.0%	-27.0%
CCOC(=O)c1c(NC(NC(=O)C(C)C)C(Cl)(Cl)Cl)sc2c1CCC2 (centres undefined)	-2.2%	-0.7%	-2.6%	-1.8	-4.3%	5.62µM*
CCC1=C(OC(=O)N(CC)CC)N2C(=O)OC(=NCC(=O)OC)[C@]2(Cc2ccccc2)[C@H]2C1=CC[C@H]1C(=O)N(c3ccccc3)C(=O)[C@H]12	-4.3%	-0.5%	23.2%	-2.8	6.5%	2.1%
O=C(OCc1ccccc1)N1CCC2CC1c1cc(-c3ccc(F)cc3)ccc12 (centres undefined)	x	-0.1%	18.0%	-1.0	15.9%	u
COc1cccc(NC(=O)c2ccc(-c3ccc([N+](=O)[O-])cc3)o2)c1	3.5%	x	0.8%	5.5	12.1%	16.6%
S=C(NCc1ccccc1)Nc1ccc(Cl)c(Cl)c1	x	x	x	1.2	x	x
Cc1ccsc1/C=N/Nc1cccc(C(=O)O)c1	-3.6%	x	-3.5%	-5.4	-9.2%	4.47µM*
COc1ccc(C2Nc3ccccc3C(=O)N2c2ccc(C)cc2)cc1Cn1nnc2ccccc21 (centres undefined)	47.2%	31.6µM*	u	-4.1	7.1%	-4.1%
COCCCNC(=O)COC(=O)c1ccc(-c2nc3ccccc3s2)s1	u	4.0%	0.6%	-1.5	-3.0%	-2.0%
O=C(Nc1ccc(Br)cc1)c1ccc(F)c(S(=O)(=O)N2CCc3ccccc32)c1	x	-19.6%	-10.5%	-2.0	x	4.47µM*
Nc1nonc1-n1nnc(C(=O)N/N=C/C=C/c2ccccc2)c1CSC1=NCCS1	14.6%	-5.6%	u	-11.2	0.6%	7.94µM*
CC(C)CC(=O)Nc1ccc(C(=O)Cn2nc(C(=O)O)c3ccccc3c2=O)cc1	-2.4%	28.2µM*	64.3%	-11.2	-16.4%	17.6%
